# According to paper PMC5540273 (PLoS ONE, 2017):
# Where “and” joins values, the source holds several entries; their conditions need not be identical. Equal entries are not always repeated. Where two headings read alike, the source gives them in different places.
# Columns and labels:
# ULK2 = conditions: concentration: 1 μM, replicates: in singlicate, n = 1
# ULK3 = conditions: concentration: 1 μM, replicates: in singlicate, n = 1
# VEGFR2 = tested on: T1, VEGFR2; conditions: concentration: 1 μM, replicates: in singlicate, n = 1
# T1 construct: gene KDR
# VPS34 = tested on: T2, VPS34; conditions: concentration: 1 μM, replicates: in singlicate, n = 1
# T2 construct: gene PIK3C3
# VRK2 = conditions: concentration: 1 μM, replicates: in singlicate, n = 1
# WEE1 = conditions: concentration: 1 μM, replicates: in singlicate; n = 1
# WEE2 = conditions: concentration: 1 μM, replicates: in singlicate, n = 1
# WNK1 = conditions: concentration: 1 μM, replicates: in singlicate, n = 1
# WNK2 = conditions: concentration: 1 μM, replicates: in singlicate, n = 1
# WNK3 = conditions: concentration: 1 μM, replicates: in singlicate, n = 1
# 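Further: KINOMEscan kinase panel screen.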
SMILES,%Inh (ULK2) [%],%Inh (ULK3) [%],%Inh (VEGFR2) [%],%Inh (VPS34) [%],%Inh (VRK2) [%],%Inh (WEE1) [%],%Inh (WEE2) [%],%Inh (WNK1) [%],%Inh (WNK2) [%],%Inh (WNK3) [%],%Inh (ULK2; 1 µM),%Inh (ULK3; 1 µM),%Inh (VEGFR2; 1 µM),%Inh (VPS34; 1 µM),%Inh (VRK2; 1 µM),%Inh (WEE2; 1 µM),%Inh (WNK1; 1 µM),%Inh (WNK2; 1 µM),%Inh (WNK3; 1 µM)
Nc1nc(-c2cccnc2)c(-c2ccnc3ccccc23)s1 [GW684083],0,18,0,72,16,27,11,0,0,31,,,,,,,,,
Nc1nc(-c2ccc3c(N)n[nH]c3c2)cc(N2CCCCC2)n1 [GSK2228768],0,0,0,0,0,39,0,0,0,0,,,,,,,,,
CN1CCC(n2cnc(-c3ccc(F)cc3)c2-c2ccnc(NC3CCNCC3)n2)CC1 [SB-229482],4,19,0,50,18,0,30,21,0,49,,,,,,,,,
CCC(CC)(CC)n1cnc2c(N)ncnc21 [SKF-97620],2,42,13,34,0,9,6,21,0,26,,,,,,,,,
Cn1ccc2ncnc(Nc3ccc(Oc4cccc(Cl)c4)c(Cl)c3)c21,31,38,0,52,0,0,34,0,31,0,,,,,,,,,
O=C(c1ccc(-c2cc(-c3c[nH]nc3-c3ccccn3)ccn2)cc1)N1CCCC1 [GW792479],0,0,0,26,0,30,0,0,0,0,,,,,,,,,
CC(C)N1CCC(n2cnc(-c3ccc(F)cc3)c2-c2ccnc(N)n2)CC1 [SB-223132],0,5,0,27,0,17,0,0,0,0,,,,,,,,,
CSc1ccc(NC2=C(c3ccccc3Cl)C(=O)NC2=O)cc1 [SB-342411],0,0,0,1,0,2,0,0,3,17,,,,,,,,,
C[C@H]1CC[C@@H](C(=O)Nc2ccccc2)CN1c1cc(-c2ccc3c(N)n[nH]c3c2)nc(N)n1 [GSK2283293],0,7,0,0,19,11,14,2,0,17,,,,,,,,,
Fc1cccc(COc2ccc(Nc3ncnc4nn5ccccc5c34)cc2Cl)c1 [GW689066],0,2,0,60,28,0,0,0,0,20,,,,,,,,,
O=C(Nc1n[nH]c2nc(-c3ccco3)c(Br)cc12)c1ccc(CN2CCCC2)cc1.O=C(O)[C@H](O)[C@@H](O)C(=O)O [SB-742352],0,27,48,0,0,0,4,0,0,0,,,,,,,,,
OCCOCCn1ccc2ncnc(Nc3ccc(Oc4cccc(Cl)c4)c(Cl)c3)c21,0,0,0,0,46,0,0,0,0,0,,,,,,,,,
Cc1ccc(C)c(NC(=O)NCCNc2ccnc(Nc3ccc(F)cc3)n2)c1 [GSK1379878],0,0,0,0,0,8,0,0,9,15,,,,,,,,,
Cl.c1ccc(Cn2ccc3cc(Nc4ncnc5ccccc45)ccc32)cc1 [GW275568],0,9,16,0,0,12,14,5,18,27,,,,,,,,,
O=c1cc(N2CCOCC2)nc2n(Cc3cccc(Cl)c3)ccn12 [GSK2296823],0,11,6,93.3,2,0,13,5,0,3,,,,,,,,,
Nc1n[nH]c2nnc(-c3ccccc3)cc12 [SB-517389],0,10,0,0,0,21,15,10,17,5,,,,,,,,,
Clc1cc(Nc2ncnc3cc[nH]c23)ccc1OCc1ccccn1,14,21,6,13,9,0,0,0,1,20,,,,,,,,,
Clc1cccc(-c2nc(Nc3ccncc3)c3ccccc3n2)c1 [GW873004],0,0,0,48,0,0,0,0,0,0,,,,,,,,,

SMILES,%Inh (ULK2) [%],%Inh (ULK3) [%],%Inh (VEGFR2) [%],%Inh (VPS34) [%],%Inh (VRK2) [%],%Inh (WEE1) [%],%Inh (WEE2) [%],%Inh (WNK1) [%],%Inh (WNK2) [%],%Inh (WNK3) [%],%Inh (ULK2; 1 µM),%Inh (ULK3; 1 µM),%Inh (VEGFR2; 1 µM),%Inh (VPS34; 1 µM),%Inh (VRK2; 1 µM),%Inh (WEE2; 1 µM),%Inh (WNK1; 1 µM),%Inh (WNK2; 1 µM),%Inh (WNK3; 1 µM)
COC(=O)c1cccc(NC(=O)NCCNc2ccnc(Nc3ccc(F)cc3)n2)c1 [GSK1379883],0,23,5,10,0,39,16,24,0,9,,,,,,,,,
COc1ccc(-c2nc3n(c2-c2ccncc2)CCC3)cc1 [SKF-104493],,,,,,0,,,,,13% and 0%,13% and 0%,15% and 0%,28% and 20%,7% and 0%,13% and 0%,27% and 0%,0% and 21%,33% and 16%
Cc1cc(N2CCC(NS(=O)(=O)c3ccc(F)cc3)CC2)nc(Nc2cccc(C#N)c2)n1.O=C(O)C(F)(F)F [GSK1653537],0,4,0,0,0,10,15,6,13,2,,,,,,,,,
O=C(Nc1ccccc1)Nc1ccc(Oc2ccc3nccn3n2)cc1,0,2,,14,0,3,13,0,0,0,,,,,,,,,
CC(=O)Nc1n[nH]c2ncc(-c3ccccc3)cc12 [SB-548492],35,30,18,7,0,0,20,0,0,0,,,,,,,,,
FC(F)(F)c1ccc(-c2cc(-c3c[nH]nc3-c3ccccn3)ccn2)cc1 [GW599550],0,0,4,0,0,12,0,0,7,31,,,,,,,,,
CS(=O)(=O)CCNCc1nc(-c2ccc3ncnc(Nc4ccc(OCc5cccc(F)c5)c(Cl)c4)c3c2)cs1.Cl [GW583340],0,0,1,0,0,9,0,4,9,18,,,,,,,,,
c1ccc(-c2ccc3c(-c4ccnc(Nc5ccc6c(c5)OCCO6)n4)cnn3n2)cc1 [GW818941],0,15,9,0,7,2,0,2,0,15,,,,,,,,,
N#Cc1ccc(Oc2ccc(Nc3ncnc4cc[nH]c34)cc2Cl)cc1,34,30,12,0,3,28,8,0,7,0,,,,,,,,,
COC(=O)c1c(-c2ccccc2)c2cc(Cl)ccc2c(=O)n1Cc1ccc(S(C)(=O)=O)cc1,0,0,0,0,10,0,0,0,4,0,,,,,,,,,
Nc1nc(-c2ccc3c(N)n[nH]c3c2)cc(N2CCC[C@@H](C(=O)Nc3ccccc3)C2)n1.O=C(O)C(F)(F)F.O=C(O)C(F)(F)F [GSK2288359],3,13,18,0,0,8,0,11,6,14,,,,,,,,,
COc1ccc(Nc2nccc(N3CCC(NC(=O)c4cccc(NC(C)=O)c4)C3)n2)cc1 (centres unmarked) [GSK1379732],0,11,0,22,41,5,7,0,11,0,,,,,,,,,
Nc1nc(-c2ccccn2)c(-c2ccnc3ccccc23)s1 [GW548057],0,13,12,9,62,13,0,15,11,50,,,,,,,,,
CSc1nn2c(=O)cc(N3CCOCC3)nc2n1Cc1cccc(Cl)c1Cl [GSK2347225],0,0,0,97.1,0,29,35,11,18,4,,,,,,,,,
CNc1nccc(-c2c(-c3ccc(F)cc3)ncn2CCCN2CCOCC2)n1 [SB-222516],0,17,0,0,0,0,9,1,0,0,,,,,,,,,
Cc1ccc(O)cc1Nc1cc(C(F)(F)F)nc2ccc(-c3ccncc3)cc12 [GW630823],0,0,0,0,0,0,30,0,0,0,,,,,,,,,
CCc1nc(-c2cccc(C)c2)c(-c2ccnc(NC(=O)c3ccccc3)c2)s1,9,14,0,14,0,0,10,0,59,0,,,,,,,,,
COc1cc2ncnc(Nc3ccc(OCc4ccccc4Br)c(Cl)c3)c2cc1OC.Cl [GI261590],0,3,0,0,11,0,0,14,0,22,,,,,,,,,
